Assay [1] in a line: qHTS assay for small molecule agonists of the p53 signaling pathway (AID 651631; calls by dose curve; note: nearly all actives have a fitted effect of over 15% in size). An outline of the steps:
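Testing took place in human colorectal HCT-116 cells with stable p53RE-driven beta-lactamase. After 16 h of compound exposure at 37 °C, a FRET substrate was added and fluorescence recorded 2 h later.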

A short description of assay [2]: qHTS assay for small molecules that induce genotoxicity in human embryonic kidney cells expressing luciferase-tagged ATAD5 (AID 651632). Note: nearly all actives have a fitted effect of over 15% in size. Summed up:
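Luminescence read-out: after 16 hr compound exposure at 37C, ATAD5-luciferase HEK293T cells received Amplite, 30 min RT, then CCD imaging. A rise in signal marks genotoxic stress.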

Assay [3] is described as follows: qHTS assay for small molecule agonists of the p53 signaling pathway - cell viability (AID 651633; calls by dose curve; note: series mostly up to about 83 µM; nearly all actives have a fitted effect of over 30% in size). An outline of the steps: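 Viability counter-read: CellTiter-Glo luminescence (30 min, room temperature) in the same p53RE-bla plates. These plates had been exposed to compounds for 16 h at 37 C.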
(qHTS replaces the single test concentration by a dilution series.)

Assay [4] can be described thus: qHTS assay for small molecules that induce genotoxicity in human embryonic kidney cells expressing luciferase-tagged ATAD5 - cell viability (AID 651634; calls by dose curve; note: nearly all actives have a fitted effect of over 25% in size). Summed up:
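HEK293T ATAD5-luc cells, 2,000/well; compound 15.5 hr, 37C/5% CO2; CellTiter-Fluor 30 min, 37C; fluorescence read.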

A short description of assay [5]: qHTS assay to test for compound auto fluorescence at 590 nm (red) in HepG2 cells (AID 720674). Summed up:
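Red autofluorescence (Ex/Em 540/590 nm, Rose Bengal sodium equivalents) was measured in HepG2 cells, 2,000 per well in MEM plus 10% FBS, plated overnight at 37 C. Readings were taken 1 hr after adding 23 nL compound or DMSO, at 37 C and 5% CO2.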

A short description of assay [6]: qHTS assay to test for compound auto fluorescence at 535 nm (green) in HepG2 cells (AID 720675).
Assay [7] is described as follows: qHTS assay to test for compound auto fluorescence at 460 nm (blue) in HEK293 cells (AID 720678). An outline of the steps:
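Cells were seeded and left to adhere for 4-5 hr at 37C. Compounds were then pin-transferred. After an overnight incubation at 37C under 5% CO2, intrinsic fluorescence at 405/460 nm was measured and referenced to triamterene.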

Assay [8] is described as follows: qHTS assay to test for compound auto fluorescence at 590 nm (red) in HEK293 cells (AID 720679). An outline of the steps:
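Each well held 2,000 HEK293 cells in medium containing 10% dialyzed FBS. Following 4-5 hr attachment at 37C, 23 nL test compound or DMSO was added; plates sat overnight, and red fluorescence (540/590nm) was recorded.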

The nature of assay [9]: qHTS assay for small molecule disruptors of the mitochondrial membrane potential - cell viability (AID 720634; calls by dose curve;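 note: human HepG2 liver cancer cells; series mostly up to about 83 µM; nearly all actives have a fitted effect of over 20% in size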). An outline of the steps: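 Luminescence from CellTiter-Glo (ATP content) gave viability in HepG2 cells, read in the same wells as the MMP dye assay after 1 hr compound exposure at 37 C.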
Assay [10] can be described thus: qHTS assay for small molecule disruptors of the mitochondrial membrane potential (AID 720635). Note: potency is the fitted concentration of half-maximal effect. An outline of the steps: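 Mitochondrial membrane potential tracked with Mito-MPS dye, red aggregates (ex 540/em 590 nm) against green monomers (ex 490/em 535 nm). Compound treatment 1 hr at 37C, dye 30 min in HepG2.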

Molecules are shown by their SMILES. Results filed as inconclusive are left out. Calls of active or inactive are those of the source. Unless noted, calls come from the whole dose curve; as a rule, active = well fitted curve in the direction sought with a large enough effect in the repeat runs; inconclusive = weak or mixed curves; inactive = no such curve, though single readings can be large; an effect the other way counts as inactive or inconclusive.

For `CCC(=O)OCCC(C)CCC=C(C)C` (stereo unspecified), the compound was called inactive in assay [1], in assay [2], in assay [3], in assay [5], in assay [6] and in assay [7]. The call in [8] was inactive. The Potency entry in [4] was “inactive”.
With `CCC(C)(C)C1CCC(=O)CC1`, the result in assay [1], in [2], in [3], in assay [9], in assay [5] and in [6] was inactive. For the same compound, the outcome in assay [7] and in [8] was inactive.
As for `O=CN1CCOCC1`, the compound was classed as inactive in assay [1], in [2], in assay [3], in assay [9], in assay [5] and in assay [6]. In addition, the result in assay [7] and in [8] was inactive.
Regarding `CCC1COC(=O)O1` (stereo unspecified), the compound was called inactive in assay [1], in assay [2], in [3], in [9], in assay [6] and in assay [7]. Further, the compound was called inactive in assay [8]. Moreover, in [10], the Potency result was “inactive”.
In the case of `CCCCC/C=C/CC(=O)OC`, the compound was called inactive in [1], in assay [2], in [3], in assay [9], in assay [5] and in assay [6]. Also, the compound was classed as inactive in assay [7] and in assay [8].
For the compound `CCCCCC1Nc2cc(C(F)(F)F)c(S(N)(=O)=O)cc2S(=O)(=O)N1` (stereo unspecified), the compound was classed as inactive in assay [2], in assay [3], in assay [9], in assay [5], in [6] and in [7]. Moreover, the outcome in [8] was inactive. The Potency result in assay [4] and in assay [10] was “inactive” in each case.
Turning to `CC(C)COC(=O)COc1ccc(Cl)cc1Cl`, the outcome in assay [2], in assay [3], in assay [9], in assay [5], in assay [6] and in assay [7] was inactive. Moreover, in assay [8], the call was inactive. Also, the Potency result in [4] and in [10] was “inactive” throughout.
Regarding `O=c1cc(O)c(Cl)c[nH]1`, the result in [2], in assay [3], in assay [9], in [5], in [6] and in assay [7] was inactive. The outcome in assay [8] was inactive. For the same compound, the Potency result in [4] and in assay [10] was “inactive” throughout.
Regarding `Nc1c(NC/C=C\COc2cc(CN3CCCCC3)ccn2)c(=O)c1=O`, the call in assay [2], in assay [3], in assay [9], in assay [5], in assay [6] and in assay [7] was inactive. Besides, the compound was classed as inactive in assay [8]. Also, the Potency result in assay [4] and in assay [10] was “inactive” in each case.
With `O=C(/C=C/c1ccccc1)NCCO`, the compound was classed as inactive in assay [2], in [3], in assay [9], in assay [5], in [6] and in assay [7]. For the same compound, the result in assay [8] was inactive. The Potency result in assay [4] and in [10] was “inactive” throughout.
For `O=C(CN1CCN(Cc2ccc3c(c2)OCO3)CC1)N1c2ccccc2Sc2ccccc21`, the result in assay [2], in assay [3], in [9], in assay [5], in [6] and in [7] was inactive. In addition, the result in assay [8] was inactive. In addition, the Potency result in assay [4] and in [10] was “inactive” in each case.
For `CC(C)CCCC(C)CC=O` (stereo unspecified), the compound was classed as inactive in assay [2], in assay [3], in assay [9], in [5], in [6] and in assay [7]. Besides, in assay [8], the call was inactive. For the same compound, the Potency entry in assay [4] was “inactive”.
For `C=C(C)C(=O)OCCCCCCOC(=O)C(=C)C`, the result in [2], in assay [3], in [9], in [5], in [6] and in assay [7] was inactive. For the same compound, the call in assay [8] was inactive. Also, the Potency entry in assay [4] and in assay [10] was “inactive” throughout.
`C1=C\CC/C=C\CC/1`: the compound was called inactive in [2], in [3], in [9], in assay [5], in [6] and in [7]. In [8], the result was inactive. Besides, the Potency entry in assay [4] was “inactive”.
`CCC(O)C(C)(C)C` (stereo unspecified): the result in [2], in assay [3], in [9], in assay [5], in assay [6] and in assay [7] was inactive. Besides, in assay [8], the result was inactive. Moreover, the Potency result in [4] and in assay [10] was “inactive” throughout.
Consider `CC(C)(CO)[C@@H](O)C(=O)NCCCO`, for which the outcome in assay [2], in [3], in assay [9], in assay [5], in assay [6] and in assay [7] was inactive. In assay [8], the compound was called inactive. In addition, the Potency result in assay [4] and in [10] was “inactive” in each case.
For `CCCCC[Si](OCC)(OCC)OCC`, the result in assay [2], in assay [3], in assay [9], in [5], in assay [6] and in assay [7] was inactive. In assay [8], the call was inactive. Further, the Potency entry in assay [4] was “inactive”. Besides, in assay [10], the Potency was 48.6 µM (active).
Consider `O=C1NC2NC(=O)NC2N1` (stereo unspecified), for which the call in assay [2], in [3], in assay [9], in assay [6], in [7] and in assay [8] was inactive. Moreover, the Potency entry in assay [4] and in assay [10] was “inactive” throughout.
Take `O=C1c2ccccc2-c2ccccc21`: the call in [2], in [3], in assay [9], in assay [5], in assay [6] and in assay [7] was inactive. For the same compound, the compound was called inactive in [8]. Further, in assay [4], the Potency result was “inactive”.
As for `C[Si]1(C)N[Si](C)(C)N[Si](C)(C)N1`, the compound was called inactive in assay [2], in [3], in assay [9], in assay [5], in assay [6] and in [7]. In addition, the compound was called inactive in assay [8]. Moreover, the Potency entry in assay [4] is “inactive”. For the same compound, in [10], the Potency was 27.3 µM (active).

Values taken from PubChem BioAssay (Tox21).
